PubChem BioAssay AID492994 (Johns Hopkins Ion Channel Center, 2010)
Results with a measured potency or affinity are listed apart. Active and inactive are the calls of the source.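 How the source made its calls: active means TRPC4 ion channel inhibited over 30% at some tested dose, with a fitted dose response curve; inactive means no inhibition or no dose response curve.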

Molecular target: Short transient receptor potential channel 4 (Mus musculus) (UniProt Q9QUQ5)
Assay: potency of mouse TRPC4 calcium flux blockers – cell-based, HEK293 TRPC4/mu-opioid, DAMGO stimulus, Fluo-4, dose response (AID 492994)

Sequence of Short transient receptor potential channel 4 (Mus musculus) (Q9QUQ5 whole entry, looked up): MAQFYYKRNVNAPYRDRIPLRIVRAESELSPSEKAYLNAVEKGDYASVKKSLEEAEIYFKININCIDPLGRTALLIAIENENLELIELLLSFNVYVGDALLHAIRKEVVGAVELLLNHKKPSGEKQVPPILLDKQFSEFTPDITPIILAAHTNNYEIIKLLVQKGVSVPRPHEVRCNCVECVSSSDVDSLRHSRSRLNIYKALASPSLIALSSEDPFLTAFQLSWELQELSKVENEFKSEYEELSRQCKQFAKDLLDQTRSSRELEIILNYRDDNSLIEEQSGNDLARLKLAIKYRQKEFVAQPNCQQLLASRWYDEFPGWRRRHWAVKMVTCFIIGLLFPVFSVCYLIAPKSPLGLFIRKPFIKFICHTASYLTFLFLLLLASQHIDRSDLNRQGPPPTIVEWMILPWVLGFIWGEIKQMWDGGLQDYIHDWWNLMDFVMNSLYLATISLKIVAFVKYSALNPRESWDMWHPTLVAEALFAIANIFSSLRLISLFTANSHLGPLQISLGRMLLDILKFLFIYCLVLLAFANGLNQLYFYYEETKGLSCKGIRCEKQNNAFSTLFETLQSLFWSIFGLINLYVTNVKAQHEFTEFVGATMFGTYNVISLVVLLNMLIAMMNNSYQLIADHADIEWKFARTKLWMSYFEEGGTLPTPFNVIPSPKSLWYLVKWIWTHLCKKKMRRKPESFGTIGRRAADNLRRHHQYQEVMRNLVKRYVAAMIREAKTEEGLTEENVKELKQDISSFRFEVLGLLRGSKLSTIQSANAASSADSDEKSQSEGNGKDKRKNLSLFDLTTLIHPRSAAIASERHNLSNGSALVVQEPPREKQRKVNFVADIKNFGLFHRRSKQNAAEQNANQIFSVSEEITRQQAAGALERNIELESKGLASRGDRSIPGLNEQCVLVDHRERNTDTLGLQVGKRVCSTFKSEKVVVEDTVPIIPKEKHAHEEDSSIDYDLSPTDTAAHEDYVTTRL

SMILES | outcome
Cc1cc(N2CCNCC2)nc2ccccc12 | inactive
Cc1cc(N2CCN(C)CC2)nc2ccccc12 | inactive
